Hits are enriched below; roughly 7.3% of the tested compounds scored in any of these assays.
VACV mCherry inh – inhibitors of vaccinia virus infection (mCherry reporter signal); Potency, µM (highest dose often 36.5 µM), for inactives: at the highest dose activity change, negative = inhibition, usual class: inhibitors; Vaccinia virus mCherry reporter infection, fluorescence; 310,000 tested, 0.63% active; calls by dose curve; tested in A549 cells; also: potency is read from the fitted curve at half-maximal effect; nearly all actives have a fitted effect of over 35% in size
VACV Venus inh – vaccinia inhibition (Venus reporter) | AID 720580 | Potency, µM (series often up to 36.5 µM), for inactives: at the highest dose activity change, negative = inhibition, hits mostly inhibitors | Vaccinia virus Venus reporter expression, fluorescence | 330,000 tested, 0.46% active; calls by dose curve; tested in A549 cells; also: potency is read from the fitted curve at half-maximal effect; nearly all actives have a fitted effect of over 30% in size
HCMV antiviral – human cytomegalovirus inhibition. HFF cells, HCMV-luciferase reporter, 72 h; stronger effect = lower value. 410,000 tested, 4.5% active. activity change, negative = inhibition, % at 57.5 µM; in the data active = activity change below about -60%; inconclusive = no clear call, values can overlap the other calls; inactive = above about -39%
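Compounds were evaluated in HFFs infected with an HCMV luciferase reporter virus (MOI 1 PFU/cell). Luciferase in lysates collected 72 h post infection served as the replication measure.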
HCV inhibitor – inhibitors of hepatitis C virus infection; Huh7.5.1 HCVcc-Cre infection, luciferase reporter, 44 h; Potency, µM (doses to about 41.8 µM), for inactives: at the top dose activity change, negative = inhibition, hits mostly inhibitors; 340,000 tested, 3.4% active; AID 651820; active = well fitted inhibition curve with a large enough effect; inconclusive = small, poorly fitted or top-dose-only effect, or another doubt; inactive = no such curve, though single readings can be large or run the other way; also: potency is read from the fitted curve at half-maximal effect
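Cells seeded at 1,000/well and cultured 4 h, then compounds added followed by HCVcc-Cre virus (~0.5 moi). After 44 h further culture, luciferase substrate was added, plates held 15 min at room temperature, and luminescence read for 15 sec.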
FMDV inh – antivirals against foot and mouth disease virus; FMDV antiviral cell-based qHTS; Potency, µM (doses to about 57.9 µM), inactives show top-dose activity change, negative = inhibition, actives largely listed as inhibitors; 410,000 tested, 1.2% active; AID 1159524; calls by dose curve; tested in HEK293T cells; also: read-out not given here; potency is read from the fitted curve at half-maximal effect; nearly all actives have a fitted effect of over 45% in size
* = called active by the depositor; [ ] = remark or other dose. % is scaled to controls: 0 for no effect and ±100 for the full control effect.

For COc1ccc(-c2nc(CCNC(=O)c3ccccc3)cs2)cc1OC the results were VACV mCherry inh -20%, VACV Venus inh -19%, HCMV antiviral 14 and FMDV inh 0%.
COC(=O)C(O)(c1ccccc1)C(Nc1ccc(OC)cc1)c1ccc(Cl)cc1 (configuration not stated) was read as HCMV antiviral -3.
CO/N=C/c1ccc(N2CCN(C(=O)c3ccc(Cl)cc3Cl)CC2)c([N+](=O)[O-])c1 was read as HCMV antiviral -98*, HCV inhibitor 8.9µM* and FMDV inh 13µM*.
For O=C(Nc1ccc(Nc2ccccc2)cc1)c1ccc(Cl)c([N+](=O)[O-])c1 the results were HCMV antiviral -31, HCV inhibitor 0% and FMDV inh -20%.
Screening O=C(Nc1csc([N+](=O)[O-])c1)Nc1ccccc1Cl returned VACV mCherry inh inactive[7.34 µM], VACV Venus inh 0%[7.34 µM], HCMV antiviral -67*, HCV inhibitor -19% and FMDV inh -3%.
`O=c1[nH]c(=O)n(Cc2ccccc2)c2c1C(C(F)(F)F)(C(F)(F)F)N=C(c1ccco1)N2` gave HCMV antiviral 2, HCV inhibitor -1% and FMDV inh inconclusive.
Screening CN(C(=O)OC(C)(C)C)c1ccc(-c2nc3ccccc3s2)cc1 returned HCMV antiviral -95* and FMDV inh 100µM*.
For CSCCC1c2cccn2-c2ccccc2N1C=Nc1c(C)cccc1C (configuration not stated) the results were HCMV antiviral 16.
CCN(CC)CCCNC(=O)CCCn1ncn2c(cc3occc32)c1=O was read as VACV mCherry inh -11%, VACV Venus inh -9%, HCMV antiviral 12 and FMDV inh -17%.
`O=C(NCCN1CCCCC1)c1cccc2c1C(=O)c1ccc(N3CCCC3)cc1S2(=O)=O` gave VACV mCherry inh -1%, VACV Venus inh 12%, HCMV antiviral -65*, HCV inhibitor 5% and FMDV inh 13%.
Screening Cc1ccc(S(=O)(=O)c2nnn3c2nc(NC(C)c2ccccc2)c2sccc23)cc1 (configuration not stated) returned VACV mCherry inh -26%, VACV Venus inh -16%, HCMV antiviral -71* and FMDV inh -30%.
For CCc1ccc(C(=O)C(C)OC(=O)C2COc3ccccc3O2)cc1 (configuration not stated) the results were VACV mCherry inh -15%, VACV Venus inh -12%, HCMV antiviral -98*, HCV inhibitor 5% and FMDV inh -7%.
Cc1ccccc1C(=O)OCc1cc(=O)n2nc(C3CC3)sc2n1 was read as VACV mCherry inh -17%, VACV Venus inh -16%, HCMV antiviral 3 and FMDV inh -8%.
Cc1ccc(CNC(=O)Cn2c3ncccc3c(=O)n2-c2ccccc2)cc1 was read as VACV mCherry inh -16%, VACV Venus inh -9%, HCMV antiviral -1 and FMDV inh 11%.
Screening Cc1cc(C)c[n+](C2=C([O-])c3ccccc3C(=O)/C2=N\S(=O)(=O)c2cccs2)c1 returned HCMV antiviral 0, HCV inhibitor inconclusive and FMDV inh 40µM*.
For Oc1cccc2ccc(/C=C/c3ccccc3Br)nc12 the results were VACV mCherry inh inconclusive, VACV Venus inh 5%, HCMV antiviral -87*, HCV inhibitor inconclusive and FMDV inh 12%.
Screening COc1ccccc1C(NC(C)=O)c1cc(Cl)c2cccnc2c1O (configuration not stated) returned VACV mCherry inh inconclusive, VACV Venus inh inconclusive, HCMV antiviral -96*, HCV inhibitor inconclusive and FMDV inh 21%.
Cc1ccc(CNC(=O)c2ccc(N3CCC4(CC3)CC(c3ccccc3)=NO4)c(NC(=O)c3ccc(Cl)c([N+](=O)[O-])c3)c2)cc1 was read as VACV mCherry inh inactive, VACV Venus inh 1%, HCMV antiviral 7, HCV inhibitor 11µM* and FMDV inh -4%.
Cc1cc(Br)ccc1NC(=O)C1(S(=O)(=O)c2ccc(Cl)cc2)CC1 was read as VACV mCherry inh 2%, VACV Venus inh 3%, HCMV antiviral 13 and FMDV inh -19%.
For CCc1cccc2c(C(=O)CSc3nnc(-c4ccncc4)n3C)c[nH]c12 the results were VACV mCherry inh 0%, VACV Venus inh -12%, HCMV antiviral -17, HCV inhibitor -9% and FMDV inh 3%.

Bioassay records (PubChem)
